Source: the supplement of paper PMC11732987, “Enantioselective OTUD7B fragment discovery through chemoproteomics screening and high-throughput optimisation” (Communications Chemistry, 2025)

Tests used:
Test in all cases: log2 ratio of Biotin-Ahx-Ub-VS probe labelling (fragment/DMSO); higher = less target engagement (more negative = stronger competition), active = hit call of the paper (q ≤ 0.05, log2 ratio ≤ -1)
Conditions in all cases: compound concentration: 200 uM; treatment time: 3 h
USP19 = biological target: T1, USP19 (UniProt O94966)
T1 sequence (whole entry): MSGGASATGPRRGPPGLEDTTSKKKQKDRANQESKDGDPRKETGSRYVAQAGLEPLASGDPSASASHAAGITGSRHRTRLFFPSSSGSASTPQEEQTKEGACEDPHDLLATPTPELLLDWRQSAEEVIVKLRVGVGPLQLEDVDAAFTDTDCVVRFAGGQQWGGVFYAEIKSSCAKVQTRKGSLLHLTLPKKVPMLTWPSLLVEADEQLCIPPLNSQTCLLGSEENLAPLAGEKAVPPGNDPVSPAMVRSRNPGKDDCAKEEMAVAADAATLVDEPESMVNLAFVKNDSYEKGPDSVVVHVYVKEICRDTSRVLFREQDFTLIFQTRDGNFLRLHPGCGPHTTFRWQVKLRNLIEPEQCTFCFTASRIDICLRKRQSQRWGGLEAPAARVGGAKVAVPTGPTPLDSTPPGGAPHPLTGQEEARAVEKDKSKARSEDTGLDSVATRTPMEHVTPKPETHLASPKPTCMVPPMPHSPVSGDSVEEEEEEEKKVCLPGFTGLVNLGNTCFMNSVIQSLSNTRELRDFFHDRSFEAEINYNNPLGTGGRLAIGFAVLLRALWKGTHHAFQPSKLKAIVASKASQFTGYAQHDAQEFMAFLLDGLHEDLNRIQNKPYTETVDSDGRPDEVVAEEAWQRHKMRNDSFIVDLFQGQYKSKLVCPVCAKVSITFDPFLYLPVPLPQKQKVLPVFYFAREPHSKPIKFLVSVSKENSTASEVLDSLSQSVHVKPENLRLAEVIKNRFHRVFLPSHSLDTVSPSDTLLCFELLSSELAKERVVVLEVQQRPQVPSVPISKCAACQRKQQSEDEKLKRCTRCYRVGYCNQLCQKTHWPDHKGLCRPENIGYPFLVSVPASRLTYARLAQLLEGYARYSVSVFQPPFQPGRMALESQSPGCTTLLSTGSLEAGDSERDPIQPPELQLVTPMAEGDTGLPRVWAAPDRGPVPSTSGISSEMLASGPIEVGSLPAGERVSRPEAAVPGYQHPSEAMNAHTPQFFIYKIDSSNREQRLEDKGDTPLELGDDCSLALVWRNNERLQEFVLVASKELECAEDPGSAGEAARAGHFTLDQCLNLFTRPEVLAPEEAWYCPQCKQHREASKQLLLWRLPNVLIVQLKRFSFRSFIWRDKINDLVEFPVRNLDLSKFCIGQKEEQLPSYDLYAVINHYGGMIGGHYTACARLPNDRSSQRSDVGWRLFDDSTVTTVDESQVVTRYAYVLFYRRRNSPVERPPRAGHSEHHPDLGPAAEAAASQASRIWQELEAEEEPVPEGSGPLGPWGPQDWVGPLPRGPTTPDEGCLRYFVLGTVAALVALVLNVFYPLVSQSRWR
In short: (§1)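 Labelled DUBs were enriched with NeutrAvidin, digested with LysC and trypsin, and run by diaPASEF LC-MS/MS. The labelling used Biotin-Ahx-Ub-VS at 0.5 µM final for 1 h on HEK293T lysate (495 µg per sample) previously treated in triplicate with fragment at 200 µM or vehicle for 3 h. Values are average log2 fragment/vehicle ratios by unpaired t-test on global-median-normalised Spectronaut quantities of proteins with ≥2 unique peptides.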

USP22 = biological target: T2, USP22 (UniProt Q9UPT9)
T2 sequence (whole entry): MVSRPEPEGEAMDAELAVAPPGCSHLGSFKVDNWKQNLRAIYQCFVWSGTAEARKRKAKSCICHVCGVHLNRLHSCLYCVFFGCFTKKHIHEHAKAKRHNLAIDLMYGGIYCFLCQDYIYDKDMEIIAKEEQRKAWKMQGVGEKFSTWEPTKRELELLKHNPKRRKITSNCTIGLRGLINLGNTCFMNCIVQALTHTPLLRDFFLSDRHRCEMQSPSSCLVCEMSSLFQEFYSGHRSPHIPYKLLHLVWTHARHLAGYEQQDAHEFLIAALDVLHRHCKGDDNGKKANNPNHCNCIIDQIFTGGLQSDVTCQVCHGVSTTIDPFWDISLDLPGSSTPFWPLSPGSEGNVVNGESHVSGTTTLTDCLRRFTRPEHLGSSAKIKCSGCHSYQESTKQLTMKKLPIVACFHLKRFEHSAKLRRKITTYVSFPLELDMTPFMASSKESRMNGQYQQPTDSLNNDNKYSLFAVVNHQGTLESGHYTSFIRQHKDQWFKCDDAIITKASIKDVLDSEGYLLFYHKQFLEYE
In short: as §1

USP24 = USP24 (UniProt Q9UPU5)
Sequence of USP24 (Q9UPU5 whole entry): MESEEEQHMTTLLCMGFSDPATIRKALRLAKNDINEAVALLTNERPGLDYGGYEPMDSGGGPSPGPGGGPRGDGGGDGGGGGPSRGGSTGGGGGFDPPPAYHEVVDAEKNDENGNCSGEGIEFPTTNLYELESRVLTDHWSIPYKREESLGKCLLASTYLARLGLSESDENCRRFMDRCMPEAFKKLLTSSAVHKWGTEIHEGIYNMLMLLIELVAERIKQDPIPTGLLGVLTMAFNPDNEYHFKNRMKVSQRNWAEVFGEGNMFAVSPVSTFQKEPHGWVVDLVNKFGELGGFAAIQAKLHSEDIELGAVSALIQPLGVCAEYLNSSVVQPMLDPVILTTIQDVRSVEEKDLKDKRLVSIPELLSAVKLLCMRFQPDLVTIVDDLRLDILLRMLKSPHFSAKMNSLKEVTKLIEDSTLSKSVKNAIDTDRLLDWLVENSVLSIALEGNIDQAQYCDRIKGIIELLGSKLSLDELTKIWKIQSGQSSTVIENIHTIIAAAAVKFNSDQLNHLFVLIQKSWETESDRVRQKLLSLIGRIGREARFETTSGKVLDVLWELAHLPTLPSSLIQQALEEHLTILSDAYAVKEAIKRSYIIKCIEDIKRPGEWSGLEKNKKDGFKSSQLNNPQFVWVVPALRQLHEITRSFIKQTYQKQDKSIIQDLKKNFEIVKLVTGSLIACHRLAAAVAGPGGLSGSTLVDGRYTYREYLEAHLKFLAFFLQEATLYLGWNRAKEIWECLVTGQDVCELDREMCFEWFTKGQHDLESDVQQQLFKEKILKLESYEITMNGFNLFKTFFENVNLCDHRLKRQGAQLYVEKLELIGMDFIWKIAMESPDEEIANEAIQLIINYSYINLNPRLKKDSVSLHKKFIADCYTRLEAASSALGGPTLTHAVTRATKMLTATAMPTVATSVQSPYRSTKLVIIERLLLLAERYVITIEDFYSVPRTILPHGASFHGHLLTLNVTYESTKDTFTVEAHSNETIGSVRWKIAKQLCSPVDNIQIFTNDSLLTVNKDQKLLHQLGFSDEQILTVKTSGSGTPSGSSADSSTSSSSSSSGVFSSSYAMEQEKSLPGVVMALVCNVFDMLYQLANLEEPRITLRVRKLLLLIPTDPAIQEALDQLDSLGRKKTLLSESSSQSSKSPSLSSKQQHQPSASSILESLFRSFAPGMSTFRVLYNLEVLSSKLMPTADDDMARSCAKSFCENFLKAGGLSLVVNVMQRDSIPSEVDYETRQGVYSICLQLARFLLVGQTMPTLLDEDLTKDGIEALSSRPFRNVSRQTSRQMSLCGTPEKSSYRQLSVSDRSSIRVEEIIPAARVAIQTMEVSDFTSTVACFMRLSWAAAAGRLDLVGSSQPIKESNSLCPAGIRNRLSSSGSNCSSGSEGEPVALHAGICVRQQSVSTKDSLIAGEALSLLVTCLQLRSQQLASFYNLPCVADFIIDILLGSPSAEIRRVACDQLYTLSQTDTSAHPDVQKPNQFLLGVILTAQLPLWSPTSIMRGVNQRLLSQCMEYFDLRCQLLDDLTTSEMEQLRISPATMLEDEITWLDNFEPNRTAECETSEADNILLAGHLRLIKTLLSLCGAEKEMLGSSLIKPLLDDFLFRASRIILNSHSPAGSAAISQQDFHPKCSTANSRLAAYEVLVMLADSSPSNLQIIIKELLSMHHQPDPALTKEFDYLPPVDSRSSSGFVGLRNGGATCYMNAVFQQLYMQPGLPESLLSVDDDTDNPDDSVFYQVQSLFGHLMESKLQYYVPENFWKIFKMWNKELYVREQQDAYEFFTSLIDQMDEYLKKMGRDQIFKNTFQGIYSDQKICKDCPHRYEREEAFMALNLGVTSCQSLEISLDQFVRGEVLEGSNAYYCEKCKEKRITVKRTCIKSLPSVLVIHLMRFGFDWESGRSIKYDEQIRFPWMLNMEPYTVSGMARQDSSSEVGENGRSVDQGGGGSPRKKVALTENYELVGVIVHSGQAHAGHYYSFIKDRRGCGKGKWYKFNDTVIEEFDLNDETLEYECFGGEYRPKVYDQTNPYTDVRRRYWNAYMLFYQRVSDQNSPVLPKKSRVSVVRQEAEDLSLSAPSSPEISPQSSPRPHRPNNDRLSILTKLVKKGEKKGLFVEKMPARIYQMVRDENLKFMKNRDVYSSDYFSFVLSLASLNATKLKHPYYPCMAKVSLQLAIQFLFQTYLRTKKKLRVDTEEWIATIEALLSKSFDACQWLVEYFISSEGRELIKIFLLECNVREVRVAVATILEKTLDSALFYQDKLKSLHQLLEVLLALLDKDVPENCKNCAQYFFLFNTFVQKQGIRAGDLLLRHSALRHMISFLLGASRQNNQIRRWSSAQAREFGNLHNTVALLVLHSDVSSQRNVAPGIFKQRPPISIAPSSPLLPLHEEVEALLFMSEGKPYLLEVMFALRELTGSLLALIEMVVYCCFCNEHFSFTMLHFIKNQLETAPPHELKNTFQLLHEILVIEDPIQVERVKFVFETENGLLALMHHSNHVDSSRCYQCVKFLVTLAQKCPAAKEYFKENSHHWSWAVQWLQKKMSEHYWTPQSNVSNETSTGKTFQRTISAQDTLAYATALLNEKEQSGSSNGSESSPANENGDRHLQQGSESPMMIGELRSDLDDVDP
In short: as §1

USP25 = biological target: T3, USP25 (UniProt Q9UHP3)
T3 sequence (whole entry): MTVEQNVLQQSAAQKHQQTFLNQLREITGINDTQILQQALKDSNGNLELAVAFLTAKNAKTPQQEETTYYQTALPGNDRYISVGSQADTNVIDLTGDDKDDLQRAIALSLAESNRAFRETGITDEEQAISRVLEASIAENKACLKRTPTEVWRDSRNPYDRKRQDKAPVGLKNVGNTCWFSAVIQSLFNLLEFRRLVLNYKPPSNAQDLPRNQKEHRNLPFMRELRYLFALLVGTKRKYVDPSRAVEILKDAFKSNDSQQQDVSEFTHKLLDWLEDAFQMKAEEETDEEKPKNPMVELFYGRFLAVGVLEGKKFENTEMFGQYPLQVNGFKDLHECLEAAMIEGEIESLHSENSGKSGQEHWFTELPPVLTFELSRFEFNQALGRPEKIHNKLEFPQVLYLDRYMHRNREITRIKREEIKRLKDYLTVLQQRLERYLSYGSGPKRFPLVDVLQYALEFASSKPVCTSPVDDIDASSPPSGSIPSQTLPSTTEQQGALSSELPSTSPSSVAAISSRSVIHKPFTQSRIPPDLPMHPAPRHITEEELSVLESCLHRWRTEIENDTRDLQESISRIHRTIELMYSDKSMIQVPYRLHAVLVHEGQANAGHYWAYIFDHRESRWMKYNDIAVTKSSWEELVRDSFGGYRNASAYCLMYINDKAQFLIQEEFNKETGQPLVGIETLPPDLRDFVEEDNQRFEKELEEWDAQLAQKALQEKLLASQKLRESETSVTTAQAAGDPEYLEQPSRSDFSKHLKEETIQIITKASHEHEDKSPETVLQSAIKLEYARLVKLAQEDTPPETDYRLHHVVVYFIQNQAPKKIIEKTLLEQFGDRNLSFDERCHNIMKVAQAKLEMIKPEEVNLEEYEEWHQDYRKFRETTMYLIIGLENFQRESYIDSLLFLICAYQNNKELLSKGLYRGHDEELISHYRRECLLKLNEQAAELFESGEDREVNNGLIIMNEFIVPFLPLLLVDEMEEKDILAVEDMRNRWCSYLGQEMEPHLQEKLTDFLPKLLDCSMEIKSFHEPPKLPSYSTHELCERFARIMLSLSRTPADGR
In short: as §1

USP28 = biological target: T4, USP28 (UniProt Q96RU2)
T4 sequence (whole entry): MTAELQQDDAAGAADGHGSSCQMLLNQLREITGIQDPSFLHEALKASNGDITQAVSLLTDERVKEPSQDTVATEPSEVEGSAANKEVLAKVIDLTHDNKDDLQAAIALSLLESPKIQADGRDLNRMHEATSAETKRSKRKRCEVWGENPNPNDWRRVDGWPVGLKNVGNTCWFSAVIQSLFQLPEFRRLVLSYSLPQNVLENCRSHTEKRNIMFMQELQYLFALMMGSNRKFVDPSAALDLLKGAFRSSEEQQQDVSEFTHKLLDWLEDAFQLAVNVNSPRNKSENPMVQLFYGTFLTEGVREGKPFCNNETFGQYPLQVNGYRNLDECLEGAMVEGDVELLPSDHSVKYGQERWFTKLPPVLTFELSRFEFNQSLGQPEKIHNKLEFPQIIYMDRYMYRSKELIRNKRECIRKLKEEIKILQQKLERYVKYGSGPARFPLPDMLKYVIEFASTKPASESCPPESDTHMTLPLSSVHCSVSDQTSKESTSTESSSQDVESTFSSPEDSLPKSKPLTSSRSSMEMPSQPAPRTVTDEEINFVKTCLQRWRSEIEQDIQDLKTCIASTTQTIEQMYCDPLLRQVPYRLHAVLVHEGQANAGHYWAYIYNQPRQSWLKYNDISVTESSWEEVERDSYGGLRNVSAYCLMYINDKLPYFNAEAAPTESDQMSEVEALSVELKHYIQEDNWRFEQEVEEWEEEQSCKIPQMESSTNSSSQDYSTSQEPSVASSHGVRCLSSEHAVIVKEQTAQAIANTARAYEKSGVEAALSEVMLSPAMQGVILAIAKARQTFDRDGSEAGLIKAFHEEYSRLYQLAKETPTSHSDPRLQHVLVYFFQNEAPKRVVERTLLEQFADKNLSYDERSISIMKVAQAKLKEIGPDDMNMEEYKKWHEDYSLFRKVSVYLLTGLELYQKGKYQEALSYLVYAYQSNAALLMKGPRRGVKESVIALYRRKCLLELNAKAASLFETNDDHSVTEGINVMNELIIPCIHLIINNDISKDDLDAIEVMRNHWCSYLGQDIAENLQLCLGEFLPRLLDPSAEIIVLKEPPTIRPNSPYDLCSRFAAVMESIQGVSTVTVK
In short: as §1

Measured: log2 ratio of Biotin-Ahx-Ub-VS probe labelling

Cc1c(NC(=O)CCl)c(=O)n(-c2ccccc2)n1C
inactive: USP19 -0.181 | USP22 -0.000691 | USP24 -0.125 | USP25 -0.16 | USP28 -0.182
